10 molecules from PubChem BioAssay (EPA / NIEHS) can be followed below.

Experiment [1] addresses Nuclear respiratory factor 1 (Homo sapiens) (UniProt Q16656). The experiment is described as follows: ATG_NRF1_CIS: Attagene CIS-FACTORIAL HepG2 Assay for human Nuclear Respiratory Factor 1 (NRF1) Orphan Gene (AID 2282987). The following applies: HepG2 NRF1 cis-element reporter, Attagene multiplex; actives raise or lower the signal. The method, boiled down: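 Reporter mRNA induction or loss in HepG2 cells after 24 h dosing; cis-regulated reporter constructs report endogenous transcription-factor activity. Quantified by RT-PCR/capillary electrophoresis fluorescence, DMSO-referenced.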

Experiment [2] in a line: ATG_NFI_CIS: Attagene CIS-FACTORIAL HepG2 Assay for human Nuclear Factor I (NFI) (AID 2282989). The conditions noted are these: HepG2 cis-regulatory reporter, NFI response element transcription; actives raise or lower the signal. The method, boiled down:
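Transfected HepG2 liver cells, exposed 24 h, supplied total RNA for oligo(dT) reverse transcription and reporter-specific PCR. Labelled, HpaI-cut fragments were sized by capillary electrophoresis; DMSO set the baseline for bidirectional fitting.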

Experiment [3] deals with Myc proto-oncogene protein (Homo sapiens) (UniProt P01106). Description: ATG_Myc_CIS: Attagene CIS-FACTORIAL HepG2 Assay for human Myelocytomatosis (Myc) Proto-Oncogene Transcription Factor (AID 2282990). The following applies: HepG2, Attagene cis-reporter transcription factor activity; actives raise or lower the signal. The procedure, abridged: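 Transiently transfected HepG2 cells bearing cis-promoter reporter units for endogenous transcription factors; 24 h exposure. Reporter mRNA measured by RT-PCR, 6-FAM primer extension, HpaI cut and capillary electrophoresis; bidirectional fit relative to DMSO.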

Experiment [4] in a line: ATG_NF_kB_CIS: Attagene CIS-FACTORIAL HepG2 Assay for human Nuclear Factor Kappa B (NF-kB) (AID 2282991). The conditions noted are these: HepG2 Attagene cis-factorial NF-kB reporter mRNA; actives raise or lower the signal. The method, boiled down:
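DMSO served as negative control and baseline for bidirectional curve fitting. Transiently transfected HepG2 cells were dosed for 24 h, then reporter transcripts were measured by RT-PCR with capillary electrophoresis detection.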

The nature of experiment [5]: ATG_NRF2_ARE_CIS: Attagene CIS-FACTORIAL HepG2 Assay for human Nuclear Factor Erythroid 2 Related Factor 2 (NFR2) response to Antioxidant Response Elements (ARE) (AID 2282992).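 For AC50: reporter mRNA level measured by RT-PCR and capillary electrophoresis fluorescence.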 The following applies: HepG2 Attagene ARE/NRF2 reporter, transcription factor activity; actives raise or lower the signal. The method, boiled down:
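Endogenous transcription factor activity in human liver HepG2 cells is tracked via a cis-element-driven reporter within a multiplexed set. mRNA induction is read by RT-PCR and capillary electrophoresis after 24 h, with DMSO as baseline.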

The nature of experiment [6]: ATG_Oct_MLP_CIS: Attagene CIS-FACTORIAL HepG2 Assay for human Octamer-Binding Transcription Factor (Oct) (AID 2282993). The following applies: HepG2 Attagene cis-factorial Oct reporter, mRNA; actives raise or lower the signal. The method, boiled down:
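Using HepG2 cells bearing transfected cis-reporter constructs, mRNA induction was read after 24 h by fluorescent RT-PCR and capillary electrophoresis, with DMSO defining baseline for gain- or loss-of-signal fits.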

The target in experiment [7] is Cellular tumor antigen p53 (Homo sapiens) (UniProt P04637). Description: ATG_p53_CIS: Attagene CIS-FACTORIAL HepG2 Assay for human p53 Transcription Factor (AID 2282994). The following applies: HepG2 p53 cis-element reporter, Attagene mRNA; actives raise or lower the signal. The method, boiled down:
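Steps: transfect HepG2 with multiplexed cis reporter constructs; dose chemicals 24 h; extract RNA, reverse-transcribe, PCR-amplify reporter sequences; FAM-label, HpaI-digest, resolve fragments by CE. Activity fitted both directions relative to DMSO.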

Experiment [8] deals with human Peroxisome Proliferator-activated Receptor alpha (PPARa), PPARA (gene 5465) (UniProt Q07869). The experiment is described as follows: ATG_PPARa_TRANS: Attagene TRANS-FACTORIAL HepG2 Assay for human Peroxisome Proliferator-activated Receptor alpha (PPARa) (AID 2283001; active = hit-call score of the fitted dose curve at least 0.9, where 1 is the maximum;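 for AC50: potency for gain of reporter signal over DMSO so agonist or activator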). The procedure, abridged: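 Transient HepG2 transfection, GAL4-UAS reporters, NR-Gal4 chimeras; 24 h compound exposure. Readout: reporter transcripts by RT-PCR, 6-FAM primer extension, HpaI digest, capillary electrophoresis. Positive direction vs DMSO baseline.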

Experiment [9] concerns the target human Peroxisome Proliferator-activated Receptor delta (PPARd), PPARD (gene 5467) (UniProt Q03181). Description: ATG_PPARd_TRANS: Attagene TRANS-FACTORIAL HepG2 Assay for human Peroxisome Proliferator-activated Receptor delta (PPARd) (AID 2283002; active = hit-call score of the fitted dose curve at least 0.9, where 1 is the maximum). The method, boiled down: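 HepG2 cells transiently transfected with GAL4-UAS multiplexed reporter units driven by exogenous chimeric NR-GAL4 proteins; 24 h compound exposure. Reporter mRNA measured by RT-PCR, 6-FAM primer extension, HpaI digestion and capillary electrophoresis; gain of signal fitted relative to DMSO.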

Experiment [10] has as its target Peroxisome proliferator-activated receptor gamma (Homo sapiens) (UniProt P37231). The experiment is described as follows: ATG_PPARg_TRANS: Attagene TRANS-FACTORIAL HepG2 Assay for human Peroxisome Proliferator-activated Receptor-gamma (PPARg) (AID 2283007; active = hit-call score of the fitted dose curve at least 0.9, where 1 is the maximum). The procedure, abridged: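 Chimeric NR-Gal4 transactivation is measured in transiently transfected HepG2 cells by reporter mRNA induction at 24 h. Detection uses RT-PCR with fluorescent labelling and capillary electrophoresis; DMSO defines baseline.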

The target of experiment [11] is Nuclear receptor subfamily 1 group I member 2 (Homo sapiens) (UniProt O75469). Description: ATG_PXR_TRANS: Attagene TRANS-FACTORIAL HepG2 Assay for human Pregnane X Receptor (PXR) (AID 2283008; active = hit-call score of the fitted dose curve at least 0.9, where 1 is the maximum). The procedure, abridged:
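HepG2 transfected (FuGene 6) with GAL4-UAS reporter units + PXR-Gal4 chimera; dosed 24 h. Total RNA → oligo(dT) RT → PCR → 6-FAM primer extension → HpaI cut → CE. Gain-of-signal vs DMSO.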

Experiment [12] has as its target human Retinoic Acid Receptor beta (RARb), RARB (gene 5915) (UniProt P10826). Description: ATG_RARb_TRANS: Attagene TRANS-FACTORIAL HepG2 Assay for human Retinoic Acid Receptor beta (AID 2283004; active = hit-call score of the fitted dose curve at least 0.9, where 1 is the maximum). The procedure, abridged: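 Induction of reporter mRNA from a chimeric RARb-Gal4 construct was measured by RT-PCR, FAM labelling, HpaI digestion and capillary electrophoresis. Measurements followed 24 h compound treatment of transiently transfected human HepG2 liver cells, with DMSO as baseline.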

Experiment [13] addresses Retinoic acid receptor alpha (Homo sapiens) (UniProt P10276). Description: ATG_RARa_TRANS: Attagene TRANS-FACTORIAL HepG2 Assay for human Retinoic Acid Receptor alpha (RARa) (AID 2283005; active = hit-call score of the fitted dose curve at least 0.9, where 1 is the maximum). The procedure, abridged: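 HepG2 transiently transfected with multiplex GAL4-UAS reporter units including a human RARa–GAL4 chimera; 24 h compound exposure. Reporter mRNA quantified by RT-PCR, 6-FAM labeling and capillary electrophoresis; gain of signal versus DMSO.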

Experiment [14] has as its target human Retinoic Acid Receptor gamma (RARg), RARG (gene 5916) (UniProt P13631). The experiment is described as follows: ATG_RARg_TRANS: Attagene TRANS-FACTORIAL HepG2 Assay for human Retinoic Acid Receptor gamma (RARg) (AID 2283009; active = hit-call score of the fitted dose curve at least 0.9, where 1 is the maximum). The method, boiled down: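 Readout: reporter transcript levels via RT-PCR, 6-FAM primer-extension labelling, HpaI digestion and capillary electrophoresis. Cells: HepG2 carrying transfected RARg-GAL4 chimera plus UAS reporter set. Dosing 24 h; DMSO negative control.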

Experiment [15] is described as follows: BSK_3C_TissueFactor: BioMAP Diversity Plus: 3C Assay for Tissue Factor Biomarker Activity (AID 2282997). The conditions noted are these: BioMAP 3C HUVEC, tissue factor biomarker readout; actives raise or lower the signal. The procedure, abridged: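 Tissue factor on primary human umbilical vein endothelium was read by ELISA 24 h after dosing, gain or loss relative to DMSO. Cytotoxicity ran alongside via SRB (0.1%, TCA-fixed, 560 nm).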

Experiment [16] in a line: BSK_3C_uPAR: BioMAP Diversity Plus: 3C Assay for Urokinase-type plasminogen activator receptor (uPAR) Biomarker Activity (AID 2282998). The conditions noted are these: BioMAP 3C HUVEC, uPAR biomarker ELISA; actives raise or lower the signal. The procedure, abridged:
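In this endothelial cell-based assay, human umbilical vein primary cells were treated with chemicals and harvested at 24 h. uPAR was quantified using ELISA, with gains or losses fitted relative to DMSO controls.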
On the technique in general: In an ELISA, binding on a coated surface is turned into a signal by an enzyme label.

Experiment [17] is described as follows: BSK_3C_VCAM1: BioMAP Diversity Plus: 3C Assay for Vascular cell adhesion molecule 1 (VCAM1) Biomarker Activity (AID 2282999). The conditions noted are these: BioMAP 3C HUVEC, VCAM1 ELISA, cytokine-stimulated; actives raise or lower the signal. The procedure, abridged:
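HUVEC primary cells, 24 h compound exposure; VCAM-1 by ELISA; gain/loss of signal fitted bidirectionally vs DMSO baseline.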

Experiment [18] can be described thus: BSK_4H_Eotaxin3: BioMAP Diversity Plus: 4H Assay for Eotaxin 3 Biomarker Activity (AID 2283000).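 Note: CCL26 protein level quantified by ELISA in parallel with SRB cytotoxicity check.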 The conditions noted are these: primary human endothelial cells (HUVEC); actives raise or lower the signal. The method, boiled down: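 Human umbilical vein endothelial cells (BSK_4H system) dosed with test chemical; Eotaxin-3 (CCL26) measured by ELISA 24 h after dosing. Bidirectional curve fitting relative to DMSO negative control as baseline.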

Read-out in experiment [19]: Intercellular Adhesion Molecule 1 (ICAM1), ICAM1 (gene 3383)
Description: BSK_3C_ICAM1: BioMAP Diversity Plus: 3C Assay for Intercellular Adhesion Molecule 1 (ICAM1) Biomarker Activity (AID 2283003). The following applies: primary human endothelial cells (HUVEC); actives raise or lower the signal. The procedure, abridged:
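ELISA read-out of ICAM-1; HUVEC (primary human), 3C system, 24 h post-dosing; bidirectional fit vs DMSO baseline.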

Experiment [20] in a line: BSK_3C_Proliferation: Cell Proliferation Assessment in the BioMAP Diversity Plus: 3C Assay (AID 2283006). The following applies: primary human endothelial cells (HUVEC). The method, boiled down: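 HUVEC, sub-confluent; 48 h chemical exposure; 10% TCA fix, 0.1% SRB stain, A560 total protein. Gain or loss of signal fitted both directions vs DMSO control.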

Records with an inconclusive call do not appear. The source made the active and inactive calls. Rule for the calls, unless noted: active = hit-call score of the fitted dose curve at least 0.9, where 1 is the maximum; inactive = score below 0.9.

Myc proto-oncogene protein (Homo sapiens), sequence (P01106 whole entry, looked up): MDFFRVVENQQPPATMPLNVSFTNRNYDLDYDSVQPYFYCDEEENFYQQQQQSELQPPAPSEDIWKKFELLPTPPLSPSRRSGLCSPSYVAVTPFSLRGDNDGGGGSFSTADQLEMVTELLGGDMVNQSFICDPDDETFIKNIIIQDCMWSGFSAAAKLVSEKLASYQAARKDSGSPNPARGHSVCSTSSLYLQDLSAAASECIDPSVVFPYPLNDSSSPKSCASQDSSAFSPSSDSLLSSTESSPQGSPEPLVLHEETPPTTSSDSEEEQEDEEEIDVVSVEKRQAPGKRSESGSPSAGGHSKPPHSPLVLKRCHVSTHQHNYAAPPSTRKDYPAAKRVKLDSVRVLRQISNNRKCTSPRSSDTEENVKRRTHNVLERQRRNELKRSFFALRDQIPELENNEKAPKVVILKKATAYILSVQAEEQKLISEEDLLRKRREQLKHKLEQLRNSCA
Cellular tumor antigen p53 (Homo sapiens), sequence (P04637 whole entry, looked up, the tested form may be a part): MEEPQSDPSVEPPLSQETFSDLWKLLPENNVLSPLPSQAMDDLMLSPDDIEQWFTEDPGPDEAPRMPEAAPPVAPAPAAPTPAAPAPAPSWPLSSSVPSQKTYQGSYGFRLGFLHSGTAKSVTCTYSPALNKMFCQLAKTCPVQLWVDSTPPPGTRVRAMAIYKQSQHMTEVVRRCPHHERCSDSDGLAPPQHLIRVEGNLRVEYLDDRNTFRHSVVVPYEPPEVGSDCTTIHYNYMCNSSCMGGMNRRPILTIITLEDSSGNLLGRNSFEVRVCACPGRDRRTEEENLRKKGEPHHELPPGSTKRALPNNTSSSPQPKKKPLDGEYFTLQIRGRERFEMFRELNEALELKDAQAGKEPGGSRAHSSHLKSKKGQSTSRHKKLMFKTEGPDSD
Retinoic acid receptor alpha (Homo sapiens), sequence (P10276 whole entry, looked up, the tested form may be a part): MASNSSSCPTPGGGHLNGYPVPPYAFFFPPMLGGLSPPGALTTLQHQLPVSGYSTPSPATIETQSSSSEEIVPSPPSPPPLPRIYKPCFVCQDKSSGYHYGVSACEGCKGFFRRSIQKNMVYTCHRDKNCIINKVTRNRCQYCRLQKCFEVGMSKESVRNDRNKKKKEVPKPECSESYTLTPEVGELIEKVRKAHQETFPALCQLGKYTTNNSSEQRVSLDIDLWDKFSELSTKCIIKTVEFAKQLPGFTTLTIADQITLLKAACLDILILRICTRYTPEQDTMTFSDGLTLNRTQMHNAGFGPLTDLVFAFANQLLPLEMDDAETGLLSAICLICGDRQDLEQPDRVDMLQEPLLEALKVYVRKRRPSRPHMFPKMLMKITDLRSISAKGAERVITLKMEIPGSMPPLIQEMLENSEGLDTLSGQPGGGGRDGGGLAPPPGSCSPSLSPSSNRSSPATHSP
human Retinoic Acid Receptor gamma (RARg), RARG (gene 5916), sequence (P13631 whole entry, looked up, the tested form may be a part): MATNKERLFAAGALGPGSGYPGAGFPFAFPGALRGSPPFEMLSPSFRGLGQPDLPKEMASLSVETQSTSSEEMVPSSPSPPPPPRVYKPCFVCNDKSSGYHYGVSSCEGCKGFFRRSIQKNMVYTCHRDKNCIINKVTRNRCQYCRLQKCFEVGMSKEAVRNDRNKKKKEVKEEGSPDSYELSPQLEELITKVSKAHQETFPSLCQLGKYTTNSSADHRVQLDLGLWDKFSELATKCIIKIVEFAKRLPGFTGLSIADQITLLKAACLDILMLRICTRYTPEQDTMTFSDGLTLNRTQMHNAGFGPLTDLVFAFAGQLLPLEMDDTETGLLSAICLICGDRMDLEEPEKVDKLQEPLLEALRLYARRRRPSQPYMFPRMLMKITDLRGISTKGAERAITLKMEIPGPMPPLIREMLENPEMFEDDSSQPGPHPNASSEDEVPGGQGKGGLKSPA
Peroxisome proliferator-activated receptor gamma (Homo sapiens), sequence (P37231 whole entry, looked up, the tested form may be a part): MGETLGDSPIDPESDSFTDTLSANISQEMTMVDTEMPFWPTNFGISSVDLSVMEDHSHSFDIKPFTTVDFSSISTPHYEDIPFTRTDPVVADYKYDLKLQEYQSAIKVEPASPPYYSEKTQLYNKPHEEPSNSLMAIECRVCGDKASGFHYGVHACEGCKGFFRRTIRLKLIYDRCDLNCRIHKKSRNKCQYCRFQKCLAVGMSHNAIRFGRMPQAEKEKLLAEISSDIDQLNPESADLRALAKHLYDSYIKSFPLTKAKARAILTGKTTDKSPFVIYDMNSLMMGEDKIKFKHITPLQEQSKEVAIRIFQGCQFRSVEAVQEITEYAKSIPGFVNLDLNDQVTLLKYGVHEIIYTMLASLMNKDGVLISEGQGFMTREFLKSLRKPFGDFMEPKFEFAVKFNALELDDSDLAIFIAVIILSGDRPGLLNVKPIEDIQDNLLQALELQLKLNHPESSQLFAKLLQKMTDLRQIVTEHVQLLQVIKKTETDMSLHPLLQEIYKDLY
human Peroxisome Proliferator-activated Receptor alpha (PPARa), PPARA (gene 5465), sequence (Q07869 whole entry, looked up, the tested form may be a part): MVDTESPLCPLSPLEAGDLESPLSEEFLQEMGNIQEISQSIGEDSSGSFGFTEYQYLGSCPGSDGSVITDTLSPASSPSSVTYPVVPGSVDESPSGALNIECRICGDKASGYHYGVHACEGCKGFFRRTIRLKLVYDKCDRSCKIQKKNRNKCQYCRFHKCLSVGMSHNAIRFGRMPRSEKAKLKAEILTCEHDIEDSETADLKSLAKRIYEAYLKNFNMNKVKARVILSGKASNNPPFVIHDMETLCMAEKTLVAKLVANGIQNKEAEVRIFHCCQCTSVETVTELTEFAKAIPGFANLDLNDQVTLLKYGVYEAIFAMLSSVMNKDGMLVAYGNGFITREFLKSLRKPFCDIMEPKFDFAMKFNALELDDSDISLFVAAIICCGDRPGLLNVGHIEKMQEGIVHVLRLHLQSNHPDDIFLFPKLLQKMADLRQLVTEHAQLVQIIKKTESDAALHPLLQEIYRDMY
human Retinoic Acid Receptor beta (RARb), RARB (gene 5915), sequence (P10826 whole entry, looked up, the tested form may be a part): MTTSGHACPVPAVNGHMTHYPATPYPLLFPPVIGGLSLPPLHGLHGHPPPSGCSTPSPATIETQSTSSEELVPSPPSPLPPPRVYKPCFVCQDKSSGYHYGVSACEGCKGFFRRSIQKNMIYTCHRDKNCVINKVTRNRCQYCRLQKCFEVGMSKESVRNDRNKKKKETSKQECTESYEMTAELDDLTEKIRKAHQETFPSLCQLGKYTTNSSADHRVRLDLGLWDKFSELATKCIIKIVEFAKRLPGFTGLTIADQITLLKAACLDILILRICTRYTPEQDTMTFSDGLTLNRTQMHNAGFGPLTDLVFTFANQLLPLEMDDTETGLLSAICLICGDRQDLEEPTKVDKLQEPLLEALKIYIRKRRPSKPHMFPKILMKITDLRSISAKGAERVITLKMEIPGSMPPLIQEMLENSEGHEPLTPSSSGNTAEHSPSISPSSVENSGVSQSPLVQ
Nuclear receptor subfamily 1 group I member 2 (Homo sapiens), sequence (O75469 whole entry, looked up, the tested form may be a part): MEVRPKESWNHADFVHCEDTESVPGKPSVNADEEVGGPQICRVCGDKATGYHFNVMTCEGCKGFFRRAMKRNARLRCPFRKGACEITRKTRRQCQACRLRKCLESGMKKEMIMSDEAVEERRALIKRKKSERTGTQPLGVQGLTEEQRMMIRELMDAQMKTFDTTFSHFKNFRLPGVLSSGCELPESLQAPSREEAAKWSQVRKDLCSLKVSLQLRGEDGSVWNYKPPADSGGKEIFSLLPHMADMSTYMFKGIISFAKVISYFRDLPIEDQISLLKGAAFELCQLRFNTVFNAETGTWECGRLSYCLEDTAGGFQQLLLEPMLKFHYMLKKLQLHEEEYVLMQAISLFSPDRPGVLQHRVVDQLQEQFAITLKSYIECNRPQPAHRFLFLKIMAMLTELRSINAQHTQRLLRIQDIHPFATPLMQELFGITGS
Nuclear respiratory factor 1 (Homo sapiens), sequence (Q16656 whole entry, looked up): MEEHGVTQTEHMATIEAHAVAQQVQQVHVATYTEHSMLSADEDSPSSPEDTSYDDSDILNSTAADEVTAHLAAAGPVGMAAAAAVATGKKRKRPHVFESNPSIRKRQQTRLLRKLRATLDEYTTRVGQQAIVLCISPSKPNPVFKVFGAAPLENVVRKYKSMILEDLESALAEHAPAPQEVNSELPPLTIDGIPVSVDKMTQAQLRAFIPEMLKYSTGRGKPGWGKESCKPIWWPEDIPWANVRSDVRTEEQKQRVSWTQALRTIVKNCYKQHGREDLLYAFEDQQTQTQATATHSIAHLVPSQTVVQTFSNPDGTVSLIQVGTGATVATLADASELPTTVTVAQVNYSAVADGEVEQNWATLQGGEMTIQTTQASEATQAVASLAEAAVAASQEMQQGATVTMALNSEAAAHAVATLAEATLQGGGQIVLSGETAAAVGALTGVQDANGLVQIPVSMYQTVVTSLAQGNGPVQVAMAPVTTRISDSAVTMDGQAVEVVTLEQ
human Peroxisome Proliferator-activated Receptor delta (PPARd), PPARD (gene 5467), sequence (Q03181 whole entry, looked up, the tested form may be a part): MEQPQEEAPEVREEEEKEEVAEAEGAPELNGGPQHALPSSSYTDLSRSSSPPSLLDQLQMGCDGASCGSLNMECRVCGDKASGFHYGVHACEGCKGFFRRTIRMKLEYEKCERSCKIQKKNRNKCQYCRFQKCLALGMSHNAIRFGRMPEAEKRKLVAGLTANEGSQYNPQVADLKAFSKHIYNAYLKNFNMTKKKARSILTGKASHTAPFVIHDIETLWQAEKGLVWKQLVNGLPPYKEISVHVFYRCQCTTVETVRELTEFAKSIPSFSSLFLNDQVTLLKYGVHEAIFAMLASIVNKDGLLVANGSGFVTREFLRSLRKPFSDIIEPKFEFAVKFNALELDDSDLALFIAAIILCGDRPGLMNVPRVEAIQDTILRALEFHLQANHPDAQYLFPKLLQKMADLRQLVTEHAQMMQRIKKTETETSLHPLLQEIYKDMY

Turning to `CC(C)CC=C(C=O)c1ccccc1`, the molecule was classed as inactive in experiment [1], in [2], in [3], in [4], in experiment [6] and in [7]. Besides, the outcome in experiment [8] and in experiment [9] was inactive. Moreover, the concentration at half-maximal activity (AC50) in experiment [5] is 71.8 µM (active); in experiment [10] it was 39.5 µM (active); in experiment [11], 0.891 µM (active).
On to `CCCCCCCC/C=C\CCCCCCCC(=O)N(C)CC(=O)O`, for which the call in [1], in experiment [2], in experiment [3], in experiment [4], in experiment [5] and in experiment [6] was inactive. Moreover, the molecule was called inactive in [7], in experiment [9], in experiment [12], in experiment [13], in [11] and in experiment [14]. In addition, the results for the AC50 in experiment [8] and in experiment [10] were 2.02 µM (active) and 5.36 µM (active), respectively.
`CCC(=O)OC(C)c1ccccc1` (stereo not given): the molecule was called inactive in experiment [1], in experiment [2], in experiment [3], in experiment [4], in experiment [5] and in experiment [6]. For the same molecule, the molecule was called inactive in [7], in experiment [8], in experiment [9], in [13], in experiment [10] and in experiment [14].
For the molecule `CC(C)OC=O`, the molecule was classed as inactive in experiment [1], in experiment [2], in experiment [3], in [4], in experiment [5] and in experiment [6]. The molecule was classed as inactive in experiment [7], in experiment [8], in experiment [10] and in experiment [11].
On to `Cc1ccc(O)cn1`, for which the outcome in experiment [1], in [2], in experiment [3], in [4], in experiment [5] and in experiment [6] was inactive. The call in experiment [7], in [9], in experiment [10] and in experiment [11] was inactive.
Consider `CCOCOCC`, for which the molecule was classed as inactive in experiment [1], in [2], in experiment [3], in experiment [4], in experiment [5] and in experiment [6]. For the same molecule, the result in experiment [7], in experiment [9], in [12], in experiment [13], in experiment [10] and in experiment [14] was inactive.
In the case of `C[Si](C)O[Si](C)C`, the result in experiment [1], in experiment [2], in experiment [3], in [4], in experiment [5] and in experiment [6] was inactive. The molecule was classed as inactive in experiment [7], in [8], in experiment [9], in [12] and in experiment [14].
As for `Cc1ccc(O)c(-n2nc3ccccc3n2)c1`, the outcome in experiment [1], in [2], in experiment [3], in experiment [4], in experiment [6] and in experiment [15] was inactive. The outcome in experiment [16], in experiment [17], in experiment [18], in [8], in experiment [9] and in experiment [19] was inactive. The result in experiment [12], in [20] and in [10] was inactive. For the same molecule, the results for the AC50 in [5] and in [11] were 4.95 µM (active) and 14.6 µM (active), respectively.
For `CSc1ccc(Cl)cc1`, the outcome in [1], in experiment [2], in experiment [3], in experiment [4], in experiment [5] and in experiment [6] was inactive. Further, the result in experiment [7], in [8], in experiment [9] and in experiment [11] was inactive.
With `O=C1c2ccccc2C(=O)c2c(Cl)cccc21`, the call in [1], in experiment [2], in experiment [3], in [5], in [6] and in [7] was inactive. For the same molecule, the molecule was called inactive in experiment [8], in [9], in [13], in [10] and in experiment [14]. Moreover, the concentration at half-maximal activity (AC50) in experiment [4] was 4.35 µM (active); in experiment [11], 2.73 µM (active).

The term AC50 denotes the midpoint of the concentration-response curve, whichever way the signal moves.
